PubChem BioAssay AID651568 (National Center for Advancing Translational Sciences (NCATS), 2012)
Screen size: about 1,200 compounds; about 55 (5%) were called active. Roughly 15% stayed inconclusive and do not appear here. Calls follow the shape of the dose curve; as a rule, active = well fitted inhibition curve with a large enough effect; inconclusive = small, poorly fitted or top-dose-only effect; inactive = no such curve, though single readings can be large or run the other way. The sample as a whole holds a higher share of actives than the screen did.

Test: qHTS Assay to Find Inhibitors of Chronic Active B-Cell Receptor Signaling: Hit Validation in Renilla Reporter Assay; also: nearly all actives have a fitted effect of over 70% in size
Details: TMD8 IkB-Renilla luciferase reporter, NF-kB signaling; series mostly up to 57.5 µM
How it was run: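 Dual-Glo luminescence read-out of constitutively expressed IkB-Photinus/Renilla luciferase reporters in ABC-DLBCL lines, used to retest primary hits; reporter enzymes differ from the click beetle luciferases used in the primary screen.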
Potency is read from the fitted curve at half-maximal effect.

Potency, inactive:
COc1ccc(/C=N/NC(=O)c2ccc3c(c2)NC(=O)C(C)(C)O3)cc1OC
CC1=CC(C)(C)N(S(=O)(=O)c2ccc(C)cc2)c2cc(C)ccc21
C=CCNC(=S)N/N=C/c1cn(C)c2ccccc12
CCOC(=O)c1c(C)n(C)c2ccc(OC)c(NC(=O)CN3CCN(C(=O)c4ccco4)CC3)c12
CCOc1ccccc1C(=O)N1CCN(c2cccc(Cl)c2)CC1
N#Cc1ccc(-c2cccs2)nc1SCc1cccnc1
Cc1nc(N2N=C(c3ccc(Cl)cc3)CC2c2ccco2)sc1C(=O)N(C)C (stereo not given)
Cc1ccc(/C=N/NC(=O)c2cc(-c3cccnc3)nc3ccccc23)cc1
O=C(Cc1n[nH]c(=O)c2ccccc12)OCC(=O)c1ccc2c(c1)OCCO2
COc1ccc(-c2c(-c3cc(OC)c(OC)c(OC)c3)noc2C)cn1
COc1ccc(C(=O)Nc2ccc(-n3nncc3-c3ccc(OC)c(OC)c3)cc2)cc1
O=C(CSc1nc2ccccc2c(=O)n1-c1ccccc1F)NC1CC1
COc1cccc(/C=C/C(=O)Nc2cc(S(=O)(=O)N3CCOCC3)ccc2OC)c1
COC(=O)CCC(=O)NC(=S)Nc1sc(C)c(C)c1C(N)=O
COc1ccccc1/C=N/NC(=S)Nc1cccnc1
COc1ccc(OC)c(Nc2c3c(nc4ccccc24)CCC3)c1
O=[N+]([O-])c1cc(/C=N/O)ccc1Sc1ccccc1
CCC(=NCCc1c(C)[nH]c2ccc(C)cc12)C1=C(O)CC(c2ccccc2)CC1=O (stereo not given)
COc1ccc(-c2[nH]ncc2/C=C(\C#N)C(=O)NC2CC2)cc1
CCc1ccc(/C=N/NC(=O)c2cc(C3CC3)nc3ccccc23)s1
COc1ccc(C)cc1NS(=O)(=O)c1ccc(-c2cnc(C3CC3)o2)cc1
Cc1ccc(Sc2c(CO)c(-c3ccccc3)nn2C)cc1
NC(=S)N=Nc1c(O)n(Cc2ccc(Br)cc2)c2ccccc12
CCOC(=O)C(C)N1C(=O)S/C(=C/c2ccc3c(c2)n(C)c(=O)n3C)C1=O (stereo not given)
CC1=NN(C(N)=S)C(=O)C1N=Nc1cccc([N+](=O)[O-])c1 (stereo not given)
COc1ccc(S(=O)(=O)N2CCCCC2)cc1NS(=O)(=O)c1cc(Cl)ccc1Cl
COc1cc(OC)cc(-c2cc3cc4c(cc3cn2)OCO4)c1
Cc1onc(-c2ccccc2)c1C(=O)Nc1cc(C(F)(F)F)ccc1N1CCOCC1
CCOc1cccc(C2CC(=O)Nc3cc(OC)c(OC)cc32)c1 (stereo not given)
CCOc1ccc(N(CC(=O)Nc2ccccc2C)S(=O)(=O)c2c(C)noc2C)cc1
COc1cc2sc(-c3ccc(S(C)(=O)=O)cc3)c(C#CCO)c2cc1OC
Cc1ccccc1Nc1nc(N)nc(COC(=O)c2cccc(S(=O)(=O)N(C)C)c2)n1

Potency, active:
O=C(Oc1c(Cl)cc(Cl)c2cccnc12)c1cccs1 23.9 µM
Cc1cc(C)n(-c2nc3ccccc3c(=O)n2OCC#N)n1 16.9 µM
CCn1c(=O)c([N+](=O)[O-])c(Cl)c2ccccc21 2.39 µM
N=C1SCC(=O)N1c1ncc(Cc2cccc(Cl)c2)s1 3.01 µM
Cc1cc(Cl)n2c(nc3ccccc32)c1C#N 1.9 µM
CCCc1nc([N+](=O)[O-])c(S(=O)(=O)c2ccccc2)n1CC(C)C 30.1 µM
Cc1cccc(-n2c3nc(=O)[nH]c(=O)c-3cc3cc([N+](=O)[O-])ccc32)c1 26.9 µM
O=[N+]([O-])c1ccc(Sc2nc3ccccc3o2)c([N+](=O)[O-])c1 3.01 µM
